According to the supplement of paper PMC10849652:
About 7,900 targets were measured; listed, in parts, are those with a hit and a random draw of the rest. About 0.6% of all pairs of compound and target were hits.

Key:
Assay in all cases: log2 fold change, soluble protein after heating vs DMSO (PISA); higher = thermal stabilisation; K562 cells, 10 uM, 30 min; active = over 0.2 and 3.5 SD of the protein, either way, in both replicates (recomputed)
[1] = compound: CC[C@@H]1C(=O)N(C)c2cnc(Nc3ccc(C(=O)NC4CCN(C)CC4)cc3OC)nc2N1C1CCCC1
Method in brief: (§1)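 Quantification of soluble protein used TMTpro 16plex LC-MS/MS, with channel sums equalised. Samples were the supernatant after 21,000xg for 90 min of pooled aliquots from K562 cells (2×10^6 cells/mL) treated with 10 μM compound for 30 min, heated for 3 min over 48°C-58°C, and extracted in PBS with 0.5% NP-40 at 4°C. Values, from duplicates, describe thermal stability against control samples on a log2 fold-change scale.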

volasertib = compound: CC[C@@H]1C(=O)N(C)c2cnc(Nc3ccc(C(=O)N[C@H]4CC[C@H](N5CCN(CC6CC6)CC5)CC4)cc3OC)nc2N1C(C)C [volasertib]
Method in brief: as §1

[2] = compound: CC[C@H](C)N1C=C(C2=C(C=C(C=C21)C3=CN=C(C=C3)N4CCNCC4)C(=O)NCC5=C(C=C(NC5=O)C)C)C
Method in brief: as §1

epoxomicin = compound: CC[C@H](C)[C@@H](C(=O)N[C@@H]([C@@H](C)O)C(=O)N[C@@H](CC(C)C)C(=O)[C@]1(CO1)C)NC(=O)[C@H]([C@@H](C)CC)N(C)C(=O)C [epoxomicin]
Method in brief: as §1

[3] = compound: CCn1c(C(=O)N(C2CC2)C2CC2)cc2c3c(ncn3C)c(Nc3cc(C)n(C)n3)nc21
Method in brief: as §1

[4] = compound: CCn1cc(-c2ccnc3[nH]c(-c4cccc(CN(C)C)c4)cc23)c(-c2ccc(NC(=O)N(C)C)cc2)n1
Method in brief: as §1

[5] = compound: CN(C)CC(=O)Nc1ccc2[nH]c(=O)c3ccccc3c2c1
Method in brief: as §1

rosiglitazone = compound: CN(CCOC1=CC=C(C=C1)C[C@H]2C(=O)NC(=O)S2)C3=CC=CC=N3 (racemic) [rosiglitazone]
Method in brief: as §1

[6] = compound: CN1C2=C(C3=C1C(=O)N(N=C3)CC4=CC(=CC=C4)N)SC(=C2)S(=O)C
Method in brief: as §1

[7] = compound: CN1CCC(CNc2ccc3ncc(-c4cccc(OC(F)(F)F)c4)n3n2)CC1
Method in brief: as §1

Measured: log2 fold change

GMEB1 (UniProt Q9Y692)
inactive: [1] -0.071 | [2] 0.039 | epoxomicin 0.059 | [3] -0.056 | [4] -0.05 | [5] -0.045 | rosiglitazone 0.096 | [6] -0.07 | [7] -0.014
active: volasertib -0.281

HDAC7 isoform 5 (UniProt Q8WUI4)
inactive: [1] 0.051 | volasertib 0.01 | [2] 0.007 | epoxomicin 0.016 | [3] -0.031 | [4] -0.058 | [5] 0.059 | rosiglitazone 0.011 | [6] -0.053 | [7] -0.123

GALNT2 (UniProt Q10471)
active: volasertib -0.377
inactive: [1] -0.082 | [2] 0.027 | epoxomicin -0.004 | [3] 0.003 | [4] -0.034 | [5] -0.021 | rosiglitazone 0.027 | [6] -0.079 | [7] -0.077

HIP1R (UniProt O75146)
inactive: [1] -0.035 | [2] 0.015 | epoxomicin 0.051 | [3] -0.04 | [4] -0.016 | [5] -0.017 | rosiglitazone 0.067 | [6] 0.026 | [7] -0.134
active: volasertib -0.268

GTF2E1 (UniProt P29083)
active: volasertib -0.567
inactive: [1] -0.267 | [2] 0.096 | epoxomicin -0.015 | [3] -0.062 | [4] 0.023 | [5] 0.072 | rosiglitazone 0.033 | [6] -0.034 | [7] -0.084

IFRD2 isoform 2 (UniProt Q12894)
inactive: [1] 0.084 | volasertib 0.045 | [2] -0.261 | epoxomicin -0.02 | [3] 0 | [4] 0.029 | [5] -0.319 | rosiglitazone 0.225 | [6] -0.023 | [7] 0.196

GINS2 (UniProt Q9Y248)
inactive: [1] -0.011 | volasertib -0.07 | [2] 0.171 | epoxomicin 0.014 | [3] 0.008 | [4] -0.135 | [5] 0.06 | rosiglitazone 0.058 | [6] 0.064 | [7] 0.062

GSTT1 (UniProt P30711)
Sequence of UniProt P30711 (P30711 whole entry, looked up): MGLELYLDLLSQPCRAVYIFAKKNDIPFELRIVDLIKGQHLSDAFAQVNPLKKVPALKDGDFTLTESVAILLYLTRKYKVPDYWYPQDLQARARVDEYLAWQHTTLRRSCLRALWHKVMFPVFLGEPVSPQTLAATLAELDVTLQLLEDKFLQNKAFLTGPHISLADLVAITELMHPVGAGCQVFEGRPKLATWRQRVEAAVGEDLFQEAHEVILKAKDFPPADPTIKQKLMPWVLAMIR
inactive: [1] 0.02 | volasertib -0.057 | [2] -0.038 | epoxomicin 0.203 | [3] -0.019 | [4] 0.019 | [5] -0.034 | rosiglitazone -0.024 | [6] -0.058 | [7] -0.002

FKBP3 (UniProt Q00688)
Sequence of UniProt Q00688 (Q00688 whole entry, looked up): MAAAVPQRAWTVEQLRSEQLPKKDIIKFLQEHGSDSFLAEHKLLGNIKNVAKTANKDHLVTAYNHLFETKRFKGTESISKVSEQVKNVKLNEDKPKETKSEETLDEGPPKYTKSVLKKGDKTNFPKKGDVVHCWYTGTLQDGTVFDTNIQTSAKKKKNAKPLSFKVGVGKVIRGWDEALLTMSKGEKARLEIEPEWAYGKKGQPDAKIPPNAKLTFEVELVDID
inactive: [1] 0.006 | volasertib 0.075 | [2] 0.03 | epoxomicin 0.037 | [3] 0 | [4] -0.001 | [5] 0.001 | rosiglitazone -0.002 | [6] -0.065 | [7] 0.015

FAM91A1 (UniProt Q658Y4)
inactive: [1] 0.062 | volasertib 0.221 | [2] -0.007 | [3] -0.08 | [4] -0.015 | [5] -0.003 | rosiglitazone 0.037 | [6] 0.001
active: epoxomicin -0.675 | [7] 0.233

GSR (UniProt P00390)
inactive: [1] 0.04 | volasertib 0.034 | [2] -0.038 | epoxomicin 0.001 | [3] -0.023 | [4] -0.008 | [5] -0.018 | rosiglitazone 0.024 | [6] -0.071 | [7] -0.02

GEMIN6 (UniProt Q8WXD5)
Sequence of UniProt Q8WXD5 (Q8WXD5 whole entry, looked up): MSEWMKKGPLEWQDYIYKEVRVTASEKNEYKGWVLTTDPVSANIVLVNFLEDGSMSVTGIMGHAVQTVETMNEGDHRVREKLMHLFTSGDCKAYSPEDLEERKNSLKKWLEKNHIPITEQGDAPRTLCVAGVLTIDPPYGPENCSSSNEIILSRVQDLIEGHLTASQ
inactive: [1] 0.109 | volasertib 0.148 | [2] -0.052 | epoxomicin 0.093 | [3] -0.017 | [4] -0.019 | [5] -0.039 | rosiglitazone 0.071 | [6] -0.087 | [7] -0.048

FBXO7 (UniProt Q9Y3I1)
Sequence of UniProt Q9Y3I1 (Q9Y3I1 whole entry, looked up): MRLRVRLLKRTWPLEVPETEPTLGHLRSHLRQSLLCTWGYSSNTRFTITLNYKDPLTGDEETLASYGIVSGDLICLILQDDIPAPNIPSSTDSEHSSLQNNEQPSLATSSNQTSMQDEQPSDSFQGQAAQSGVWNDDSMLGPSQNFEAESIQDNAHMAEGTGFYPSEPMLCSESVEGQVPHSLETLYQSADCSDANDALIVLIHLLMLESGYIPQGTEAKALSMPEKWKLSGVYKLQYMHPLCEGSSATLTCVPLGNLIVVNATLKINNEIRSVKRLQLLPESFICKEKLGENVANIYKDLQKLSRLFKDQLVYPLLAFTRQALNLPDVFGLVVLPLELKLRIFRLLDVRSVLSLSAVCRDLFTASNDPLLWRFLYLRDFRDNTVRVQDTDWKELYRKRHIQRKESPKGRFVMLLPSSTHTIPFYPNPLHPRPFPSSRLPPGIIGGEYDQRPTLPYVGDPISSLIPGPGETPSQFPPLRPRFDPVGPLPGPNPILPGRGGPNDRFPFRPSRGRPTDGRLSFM
active: [4] -0.295
inactive: [1] 0.079 | volasertib -0.198 | [2] 0.044 | epoxomicin -0.012 | [3] -0.066 | [5] 0.029 | rosiglitazone 0.008 | [6] -0.022 | [7] 0.003

HIST2H3A (UniProt Q71DI3)
inactive: [1] -0.206 | volasertib 0.111 | [2] -0.023 | epoxomicin -0.003 | [3] -0.185 | [4] 0.315 | [5] -0.124 | rosiglitazone 0.011 | [6] 0.56 | [7] 0.09

FDPS (UniProt P14324)
Sequence of UniProt P14324 (P14324 whole entry, looked up): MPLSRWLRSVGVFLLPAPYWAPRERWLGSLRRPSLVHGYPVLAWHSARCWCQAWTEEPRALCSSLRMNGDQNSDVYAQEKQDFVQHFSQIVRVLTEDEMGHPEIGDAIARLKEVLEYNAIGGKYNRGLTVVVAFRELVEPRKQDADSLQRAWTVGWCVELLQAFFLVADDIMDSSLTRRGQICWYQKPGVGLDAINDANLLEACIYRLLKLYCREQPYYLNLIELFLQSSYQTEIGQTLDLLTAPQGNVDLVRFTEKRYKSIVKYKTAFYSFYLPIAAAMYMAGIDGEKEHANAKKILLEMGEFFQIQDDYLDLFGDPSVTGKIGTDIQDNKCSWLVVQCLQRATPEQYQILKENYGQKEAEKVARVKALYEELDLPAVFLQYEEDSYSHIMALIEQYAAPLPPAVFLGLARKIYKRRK
active: [7] -0.608
inactive: [1] -0.059 | volasertib -0.191 | [2] 0.075 | epoxomicin 0.028 | [3] -0.054 | [4] -0.277 | [5] 0.111 | rosiglitazone 0.235 | [6] -0.034

GTF3C5 isoform 3 (UniProt Q9Y5Q8)
inactive: [1] -0.188 | volasertib -0.157 | [2] 0.213 | epoxomicin -0.011 | [3] 0.029 | [4] -0.034 | [5] 0.078 | rosiglitazone 0.017 | [6] -0.025 | [7] 0.03

GATD1 (UniProt Q8NB37)
Sequence of UniProt Q8NB37 (Q8NB37 whole entry, looked up): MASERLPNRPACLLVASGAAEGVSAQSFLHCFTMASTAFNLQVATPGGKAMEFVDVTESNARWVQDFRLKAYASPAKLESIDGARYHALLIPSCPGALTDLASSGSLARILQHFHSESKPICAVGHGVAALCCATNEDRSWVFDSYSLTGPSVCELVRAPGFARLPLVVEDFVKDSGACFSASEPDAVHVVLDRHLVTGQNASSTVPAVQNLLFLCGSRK
inactive: [1] -0.023 | volasertib -0.009 | [2] -0.032 | epoxomicin 0.078 | [3] 0.013 | [4] -0.034 | [5] -0.02 | rosiglitazone 0.013 | [6] 0.011 | [7] -0.049

GALC (UniProt P54803)
Sequence of UniProt P54803 (P54803 whole entry, looked up): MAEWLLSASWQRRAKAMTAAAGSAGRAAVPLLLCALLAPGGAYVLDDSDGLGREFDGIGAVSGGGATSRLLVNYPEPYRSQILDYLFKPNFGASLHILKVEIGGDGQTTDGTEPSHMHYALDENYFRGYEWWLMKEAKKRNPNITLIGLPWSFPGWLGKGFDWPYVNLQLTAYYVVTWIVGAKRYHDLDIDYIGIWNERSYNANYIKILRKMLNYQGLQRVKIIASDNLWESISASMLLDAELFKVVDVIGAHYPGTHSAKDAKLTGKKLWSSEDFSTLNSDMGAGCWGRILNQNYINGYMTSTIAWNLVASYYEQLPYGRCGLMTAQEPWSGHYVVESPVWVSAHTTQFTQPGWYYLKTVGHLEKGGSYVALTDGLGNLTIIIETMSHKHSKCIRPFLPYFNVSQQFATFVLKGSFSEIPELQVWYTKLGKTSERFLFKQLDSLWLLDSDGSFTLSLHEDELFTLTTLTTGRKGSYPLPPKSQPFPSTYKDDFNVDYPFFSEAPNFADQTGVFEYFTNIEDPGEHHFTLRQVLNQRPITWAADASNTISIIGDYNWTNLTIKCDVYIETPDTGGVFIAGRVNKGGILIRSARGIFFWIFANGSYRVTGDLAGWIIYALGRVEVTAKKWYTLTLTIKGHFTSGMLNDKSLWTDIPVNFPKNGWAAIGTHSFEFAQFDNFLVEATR
active: [1] -0.275 | volasertib -0.959 | [7] -0.403
inactive: [2] -0.009 | epoxomicin 0.042 | [3] 0.012 | [4] 0.096 | [5] 0.01 | rosiglitazone -0.006 | [6] -0.011

HP1BP3 (UniProt Q5SSJ5)
Sequence of UniProt Q5SSJ5 (Q5SSJ5 whole entry, looked up): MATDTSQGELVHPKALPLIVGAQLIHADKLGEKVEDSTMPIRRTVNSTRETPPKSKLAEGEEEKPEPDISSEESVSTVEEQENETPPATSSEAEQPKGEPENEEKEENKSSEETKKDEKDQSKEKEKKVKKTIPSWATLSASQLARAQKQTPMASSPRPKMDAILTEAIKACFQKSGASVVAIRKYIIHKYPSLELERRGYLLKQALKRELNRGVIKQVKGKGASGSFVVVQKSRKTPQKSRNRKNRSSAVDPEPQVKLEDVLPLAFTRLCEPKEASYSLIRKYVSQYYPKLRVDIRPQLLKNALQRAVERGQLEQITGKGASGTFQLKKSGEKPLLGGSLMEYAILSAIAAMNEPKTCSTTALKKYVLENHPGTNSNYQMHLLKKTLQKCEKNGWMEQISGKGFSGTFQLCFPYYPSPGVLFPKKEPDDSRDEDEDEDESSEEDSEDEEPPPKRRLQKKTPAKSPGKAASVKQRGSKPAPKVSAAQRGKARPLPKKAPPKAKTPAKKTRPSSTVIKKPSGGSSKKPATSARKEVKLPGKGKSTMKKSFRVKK
inactive: [1] 0.122 | volasertib 0.054 | [2] -0.11 | epoxomicin -0.016 | [3] -0.015 | [4] 0.013 | [5] 0.046 | rosiglitazone -0.037 | [6] 0.126 | [7] 0.038

HMGN1 (UniProt P05114)
Sequence of UniProt P05114 (P05114 whole entry, looked up): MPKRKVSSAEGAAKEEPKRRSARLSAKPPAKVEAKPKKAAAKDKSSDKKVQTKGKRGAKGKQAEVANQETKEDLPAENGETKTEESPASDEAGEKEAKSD
inactive: [1] 0.054 | volasertib 0.141 | [2] -0.044 | epoxomicin -0.008 | [3] 0.063 | [4] 0.045 | [5] -0.094 | rosiglitazone -0.027 | [6] 0.039 | [7] 0.101

GALNT1 (UniProt Q10472)
Sequence of UniProt Q10472 (Q10472 whole entry, looked up): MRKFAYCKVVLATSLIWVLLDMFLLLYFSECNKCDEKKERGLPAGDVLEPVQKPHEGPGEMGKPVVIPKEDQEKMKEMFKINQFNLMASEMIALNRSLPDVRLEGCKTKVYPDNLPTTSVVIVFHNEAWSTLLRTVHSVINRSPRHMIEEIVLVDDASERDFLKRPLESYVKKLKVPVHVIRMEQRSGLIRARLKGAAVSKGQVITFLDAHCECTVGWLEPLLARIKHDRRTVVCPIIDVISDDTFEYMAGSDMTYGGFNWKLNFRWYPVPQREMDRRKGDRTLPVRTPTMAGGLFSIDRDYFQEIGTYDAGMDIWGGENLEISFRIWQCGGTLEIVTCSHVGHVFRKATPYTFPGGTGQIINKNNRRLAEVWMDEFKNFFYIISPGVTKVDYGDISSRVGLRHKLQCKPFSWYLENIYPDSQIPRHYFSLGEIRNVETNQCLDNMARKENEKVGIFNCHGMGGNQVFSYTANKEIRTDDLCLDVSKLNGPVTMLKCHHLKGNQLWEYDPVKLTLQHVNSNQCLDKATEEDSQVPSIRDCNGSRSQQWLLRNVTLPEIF
inactive: [1] -0.06 | [2] -0.011 | epoxomicin -0.068 | [3] -0.005 | [4] -0.041 | [5] -0.011 | rosiglitazone 0.003 | [6] -0.074 | [7] 0.106
active: volasertib -0.218

FERMT3 (UniProt Q86UX7)
active: volasertib -0.262
inactive: [1] -0.07 | [2] 0.053 | epoxomicin 0.019 | [3] -0.018 | [4] -0.04 | [5] 0.045 | rosiglitazone 0.059 | [6] -0.021 | [7] -0.149

HMG20A (UniProt Q9NP66)
Sequence of UniProt Q9NP66 (Q9NP66 whole entry, looked up): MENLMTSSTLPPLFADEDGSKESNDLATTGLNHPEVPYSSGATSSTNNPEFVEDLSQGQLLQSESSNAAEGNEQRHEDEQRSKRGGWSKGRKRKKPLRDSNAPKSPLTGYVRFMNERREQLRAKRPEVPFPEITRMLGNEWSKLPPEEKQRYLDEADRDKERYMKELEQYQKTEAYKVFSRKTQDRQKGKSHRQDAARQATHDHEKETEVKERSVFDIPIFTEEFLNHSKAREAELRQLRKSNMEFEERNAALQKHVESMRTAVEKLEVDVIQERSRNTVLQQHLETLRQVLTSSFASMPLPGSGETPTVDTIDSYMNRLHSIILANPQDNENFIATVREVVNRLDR
inactive: [1] 0.083 | volasertib -0.155 | [2] 0.029 | epoxomicin -0.107 | [3] -0.031 | [4] 0 | [5] 0.053 | rosiglitazone 0.017 | [6] 0.143 | [7] -0.003

GLS (UniProt O94925)
active: volasertib -0.366
inactive: [1] -0.271 | [2] 0.142 | epoxomicin 0.151 | [3] -0.026 | [4] -0.051 | [5] 0.103 | rosiglitazone 0.085 | [6] -0.085 | [7] -0.241

GSTP1 (UniProt P09211)
active: [1] 0.295 | volasertib 0.362
inactive: [2] 0.009 | epoxomicin -0.025 | [3] 0.032 | [4] 0.012 | [5] -0.013 | rosiglitazone 0.007 | [6] -0.066 | [7] -0.034

HEATR5B (UniProt Q9P2D3)
inactive: [1] -0.053 | volasertib -0.19 | [2] 0.083 | epoxomicin -0.058 | [3] -0.041 | [4] 0.018 | [5] -0.009 | rosiglitazone 0.003 | [6] -0.017 | [7] -0.015

HNRNPUL1 (UniProt Q9BUJ2)
Sequence of UniProt Q9BUJ2 (Q9BUJ2 whole entry, looked up): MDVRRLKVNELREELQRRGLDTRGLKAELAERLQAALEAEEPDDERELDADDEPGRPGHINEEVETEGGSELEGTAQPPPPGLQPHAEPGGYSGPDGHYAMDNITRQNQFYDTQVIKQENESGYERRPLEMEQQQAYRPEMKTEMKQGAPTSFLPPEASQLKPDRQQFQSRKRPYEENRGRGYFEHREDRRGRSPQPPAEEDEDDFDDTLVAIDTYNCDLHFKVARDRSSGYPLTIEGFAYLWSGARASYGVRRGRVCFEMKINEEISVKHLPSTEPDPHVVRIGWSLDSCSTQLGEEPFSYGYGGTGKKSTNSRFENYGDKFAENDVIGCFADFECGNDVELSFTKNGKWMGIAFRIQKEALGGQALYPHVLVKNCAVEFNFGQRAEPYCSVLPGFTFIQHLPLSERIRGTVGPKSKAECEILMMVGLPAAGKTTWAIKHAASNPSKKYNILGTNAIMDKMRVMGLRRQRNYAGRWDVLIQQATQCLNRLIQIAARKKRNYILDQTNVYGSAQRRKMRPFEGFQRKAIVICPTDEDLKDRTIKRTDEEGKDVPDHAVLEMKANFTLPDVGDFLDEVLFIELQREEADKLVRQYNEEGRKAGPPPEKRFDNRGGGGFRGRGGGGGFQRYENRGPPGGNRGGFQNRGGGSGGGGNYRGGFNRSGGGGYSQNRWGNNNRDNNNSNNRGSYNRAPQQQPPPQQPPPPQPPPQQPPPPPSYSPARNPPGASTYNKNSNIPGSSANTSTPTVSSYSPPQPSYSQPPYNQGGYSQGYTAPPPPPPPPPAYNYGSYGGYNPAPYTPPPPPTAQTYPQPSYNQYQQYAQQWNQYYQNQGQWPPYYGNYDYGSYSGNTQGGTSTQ
inactive: [1] 0.051 | volasertib -0.069 | [2] 0.014 | epoxomicin 0.019 | [3] -0.029 | [4] 0.004 | [5] 0.013 | rosiglitazone -0.001 | [6] 0.099 | [7] 0.031
